Screening data (PubChem)
HCV NS3h FP: hepatitis C NS3 helicase inhibition, primary screen; NS3h Cy5-dT15 DNA binding, fluorescence polarization; inhibition, % at 100 µM; 16,000 tested, 1.6% active;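 active = inhibition above the average over every tested compound plus 3 SD, cut at about 40% in these data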
Cy5 interf NS3h: Cy5 fluorescence interference, HCV helicase counter-screen | Cy5-dT15 DNA with NS3h; actives lie on both sides; signal over control mean, under 1 quenches | fluorescence interference ratio at 100 µM | 16,000 tested, 6% active | AID 720488;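 active = compound fluorescence over control fluorescence at most 0.8, a quencher, or at least a set upper limit, an enhancer; inactive = ratio between 0.8 and the set upper limit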
Numbers stand for hits; i = inactive. The list is not random: actives were taken first. Their share in the collection is about 7.6%.

SMILES	HCV NS3h FP	Cy5 interf NS3h
O=C(NCCCN1CCOCC1)c1cccc(Cl)c1	i	0.75
COc1ccc(CCNc2cc(N3CCN(S(=O)(=O)c4ccccc4)CC3)ccc2[N+](=O)[O-])cc1OC	i	i
O=C1C(Cl)=C(Nc2ccc(F)cc2)C(=O)N1c1ccccc1	i	i
Cc1ccc2cc(C3=C/C(=C/c4ccc([N+](=O)[O-])o4)C(=O)O3)ccc2c1	i	0.77
Cc1c(Br)c(C(F)(F)F)nn1CC(=O)Nc1cc(C(F)(F)F)ccc1Cl	i	i
CCc1ccc(NC(=O)c2ccc(Cl)cc2Cl)cc1	i	i
Cc1ccc(NC(=S)NC(=O)c2ccccc2)cc1Br	i	i
O=C(CSCc1ccc(F)cc1)Nc1ccccc1	i	i
O=C(Nc1cccnc1)N1CCOCC1	i	i
CN1C(=O)C(=Cc2ccc(-c3cc([N+](=O)[O-])ccc3O)o2)C(=O)N(C)C1=O	i	i
CCc1nc(NC(=O)NS(=O)(=O)c2ccccc2C(=O)OC)nc(OC)n1	i	i
COc1ccccc1C(=O)Nc1ccc(-c2cc3ccccc3oc2=O)cc1	i	0.76
Cc1ccc(/C=C2/C=C(c3ccc(Br)cc3)OC2=O)o1	i	0.68
CC(C)CNC(=O)CN(c1ccccc1)S(=O)(=O)c1ccccc1[N+](=O)[O-]	i	0.69
COc1ccc(S(=O)(=O)Nc2cc(Cl)ccc2C)cc1	i	i
COc1ccc(C2Nc3ccccc3C(=O)N2Cc2ccccc2)cc1Cn1cc([N+](=O)[O-])cn1 (stereo not given)	i	i
O=C1/C(=C/C=C/c2ccccc2)SC(=S)N1c1cccc(C(F)(F)F)c1	i	0.75
CCC(=O)Nc1ccc(I)cc1Cl	i	i
CC1=C(C(=O)OC2CCCCC2)C(c2ccsc2)C2=C(CC(C)(C)CC2=O)N1 (stereo not given)	i	i
COc1ccc(-c2cn3cccc(C)c3n2)cc1Br	i	i
C=CCc1c(C)nc2c(C)c(-c3ccc(C)cc3)[nH]n2c1=O	i	i
COc1ccc(OC)c(CN2CCN(Cc3cc(OC)c(OC)cc3[N+](=O)[O-])CC2)c1	i	i
Cc1[nH]nc2c1C(c1cc(Br)cs1)C(C#N)=C(N)O2 (stereo not given)	i	1.24
Cc1nc(=O)c(-c2ccccc2)c(C)n1-c1ccc(OCC(=O)O)cc1	i	i
CCOC(=O)CNC(c1ccccc1)c1cc(Br)ccc1NC(=O)CN1CCOCC1 (stereo not given)	i	i
SMILES	HCV NS3h FP	Cy5 interf NS3h
CCC(=O)Nc1ccc(NC(=O)c2cccc(Cl)c2Cl)cc1	i	i
CCCC1C(c2ccccc2)NC(c2ccccc2)C(C)C1(O)CCC (stereo not given)	i	i
COC(=O)C1=C(N)Oc2n[nH]c(C)c2C1c1ccc(Br)cc1 (stereo not given)	i	i
Cc1cc(C)nc(N=C(N)Nc2ccc(C(=O)O)cc2)n1	i	i
CCc1ccc(OCC(=O)Nc2cccc(OC)c2)cc1	i	0.74
Cc1cc(/C=C2\C(=O)NC(=S)N(c3ccccc3)C2=O)c(C)n1-c1cccnc1	i	1.2
Cc1c(C(=O)Nc2ccc([N+](=O)[O-])cc2)cnn1-c1ccccc1	i	0.58
O=C1NC(=S)N(c2ccccc2)C(=O)/C1=C/c1ccc(O)c(Cl)c1	i	1.2
O=c1nc2s/c(=C/c3ccc(Cl)c(Cl)c3)c(=O)n2nc1Cc1ccccc1	i	i
CN(Cc1ccccc1)C(=O)c1nn2c(C(F)(F)F)cc(-c3ccccc3)nc2c1Cl	i	0.61
CC(C)(C)CC(C)(C)NC(=O)CSc1nc2ccccc2o1	i	i
CC(=O)Oc1ccc(C(=O)Nc2cccc(C(=O)NCC(C)C)c2)cc1	i	i
COC(=O)c1cc(NC(=O)COc2cc(C)c(Cl)c(C)c2)cc(C(=O)OC)c1	i	i
Cc1ccc(-c2ccc(/C=C3/SC(=S)NC3=O)o2)cc1Cl	i	0.768
CCc1ccc(C(=O)CC2(O)C(=O)Nc3ccccc32)cc1 (stereo not given)	i	i
Cc1cc(/C=C2\C(=O)NC(=S)N(c3ccc(Br)cc3)C2=O)c(C)n1C	i	i
CC(=O)NN(c1ccccc1)C1CC(C)N(c2ccccc2)N1C(C)=O (stereo not given)	i	i
COc1ccc(N(CC(=O)O)S(C)(=O)=O)c(OC)c1	i	i
COc1ccc(C2N(Cc3ccccc3)CCN2Cc2ccccc2)cc1OC	i	i
COc1cc([N+](=O)[O-])ccc1NC(=O)COc1ccc(C)cc1C	i	i
Cc1ccc2[nH]c(O)c(N=Nc3ccc([N+](=O)[O-])cc3[N+](=O)[O-])c2c1Br	i	0.741
COC(=O)c1ccc(NC(=S)NC(=O)c2ccc(OC)cc2)cc1	i	i
O=C(c1ccc(Cl)cc1[N+](=O)[O-])N1CCN(Cc2ccccc2)CC1	i	i
O=C1S/C(=C\c2cccs2)C(=O)N1c1ccccc1	i	0.637
COc1ccc(N2C(=O)/C(=C\c3ccsc3)SC2=S)cc1	i	i
